Bioassay records: PubChem, National Center for Advancing Translational Sciences (NCATS)
IL-1B inflam inh: qHTS for Inhibitors of Inflammasome Signaling: IL-1-beta AlphaLISA Primary Screen; 360,000 compounds, 4.7% hits; activity change, % at 57.5 µM; THP-1 LPS/ATP IL-1B secretion, AlphaLISA, 16 h; hits give low values; in the data active means activity change below about -50%; inconclusive means mostly about -30% to -49%
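THP-1 cells pretreated 1 hr with compounds (up to 57.5 uM final), then stimulated with LPS (250 ng/mL final) plus ATP (1.25 mM final); secreted IL-1B measured by AlphaLISA after 16 hr, decreased signal indicating inhibition.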
ATXN viability: Viability Counterscreen for Primary qHTS for Inhibitors of ATXN expression. S2 cells (HEK-293 line with an ATXN2-luciferase reporter) viability, CellTiter-Fluor protease fluorescence, 24 h. Potency, µM (highest dose often 56.7 µM), hits mostly cytotoxic. 400,000 compounds, 0.49% hits; further: nearly all actives have a fitted effect of over 40% in size
a7 integrin act: qHTS for Activators of Integrin-Mediated Alleviation for Muscular Dystrophy; alpha7betagal myoblasts, beta-gal FDG fluorescence, 48 h; Potency, µM (series often up to 38.3 µM), hits mostly activators; 350,000 compounds, 0.064% hits; further: nearly all actives have a fitted effect of over 60% in size
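alpha7betagal+/- myoblasts (passage 13, 250/well) treated 48 h at 37C with compounds at 1:260 dilution of DMSO stock. Lysed, then beta-galactosidase activity read as FDG fluorescence (ex 480/em 540) after 30 min, with pre-read for autofluorescence.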
D3 antag: qHTS of D3 Dopamine Receptor Antagonist: qHTS; D(3) dopamine receptor (Homo sapiens), P35462; AID 652054, 2013; D3R cells, DiscoveRx beta-arrestin luminescence, antagonist mode; hits give low values; 360,000 compounds, 2.5% hits; max response, negative = inhibition, %; in the data active means max response below about -50%; inconclusive means no clear call, values can overlap the other calls
Target sequence (P35462 whole entry, looked up): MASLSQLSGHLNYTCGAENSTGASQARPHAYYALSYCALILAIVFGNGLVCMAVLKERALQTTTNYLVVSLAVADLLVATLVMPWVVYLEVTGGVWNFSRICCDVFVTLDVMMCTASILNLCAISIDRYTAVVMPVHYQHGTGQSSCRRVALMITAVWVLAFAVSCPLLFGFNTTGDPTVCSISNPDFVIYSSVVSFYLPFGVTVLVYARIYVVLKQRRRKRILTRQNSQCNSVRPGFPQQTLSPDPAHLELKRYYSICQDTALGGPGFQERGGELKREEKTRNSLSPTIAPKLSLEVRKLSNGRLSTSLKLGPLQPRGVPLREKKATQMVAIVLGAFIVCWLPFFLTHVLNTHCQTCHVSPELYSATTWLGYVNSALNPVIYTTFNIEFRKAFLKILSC
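Cells expressing the human receptor were seeded at 1500 cells/well, incubated overnight at 37 degrees C in 5% CO2, then exposed to library compounds with dopamine controls for 90 minutes at 37 degrees C before luminescent detection.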
ATXN2 expr inh: Primary qHTS for Inhibitors of ATXN expression | HEK-293 ATXN2-luciferase reporter, luminescence, 24 h | 360,000 compounds, 0.72% hits | AID 1745845, 2022 | Potency, µM (highest dose often 57 µM), usual class: inhibitors; further: nearly all actives have a fitted effect of over 55% in size
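ATXN2-luciferase reporter cells (luciferase flanked by upstream and downstream ATXN2 gene portions) were treated 24 h at 37 °C with compounds at up to 57 uM. SteadyGlo luminescence gave expression; GF-AFC fluorescence gave viability.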
DRD3 agonist: qHTS of D3 Dopamine Receptor Agonist: qHTS; D(3) dopamine receptor (Homo sapiens), P35462; 410,000 compounds, 0.58% hits; D3R DiscoveRx beta-arrestin cells, luminescence, 90 min; max activation, %; in the data active means max activation above about 30%
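Agonist mode: compounds and dopamine controls were applied to plated cells for 90 min at 37 degrees C after an overnight attachment at 1500 cells/well. Luminescent read-out followed 30 - 60 minutes at room temperature with DiscoveRx detection reagent.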
A number is an active result; [ ] = another dose, or the depositor's remark. A selection: hits, their analogues and other compounds. The true share with any hit is near 7%. Unless noted, the call rests on the fitted dose curve; in most records, active means well fitted curve in the direction sought with a large enough effect; inconclusive means small, poorly fitted or top-dose-only effect, or another doubt; inactive means no such curve, though single readings can be large; an effect the other way counts as inactive or inconclusive.

CCOc1ccc(C(=O)NCCSc2c(C)[nH]c3ccccc23)cc1OCC was read as ATXN viability inconclusive, ATXN2 expr inh inactive and DRD3 agonist inactive.
For CCOC(=O)C1CCCN(S(=O)(=O)c2csc(C(N)=O)c2)C1 (stereo not given) the results were DRD3 agonist inactive.
Cc1[nH]n(-c2cccc3ccccc23)c(=O)c1/C=N/NC(=O)c1cccc([N+](=O)[O-])c1 was read as IL-1B inflam inh inactive, ATXN viability inconclusive, a7 integrin act inactive, D3 antag inactive, ATXN2 expr inh 20µM and DRD3 agonist inactive.
For CC(=O)N1CCN(c2ccc(NC(=O)c3ccc4c(c3)OCO4)cc2)CC1 the results were IL-1B inflam inh inactive, ATXN viability inactive, a7 integrin act inactive, D3 antag inactive, ATXN2 expr inh inactive and DRD3 agonist inactive.
For CCCn1nc(NC(C)=O)c2cc3cccc(C)c3nc21 the results were IL-1B inflam inh inactive, a7 integrin act inactive, D3 antag inactive and DRD3 agonist inactive.
Screening O=C(Nc1ccccc1)c1ccc[n+](Cc2ccc([N+](=O)[O-])cc2)c1 returned IL-1B inflam inh -59, ATXN viability inactive, a7 integrin act inactive, D3 antag -56, ATXN2 expr inh inactive and DRD3 agonist inactive.
CCOC(=O)[C@]12CCCC=C1N(CCC1=CCCCC1)C(=O)[C@H](CC(=O)NCC13CC4CC(CC(C4)C1)C3)C2 was read as IL-1B inflam inh inactive, D3 antag inactive and DRD3 agonist inactive.
`O=[N+]([O-])c1ccc(Cl)cc1Sc1nc2ccccc2o1` gave IL-1B inflam inh -58, ATXN viability inactive, a7 integrin act inactive, D3 antag inactive, ATXN2 expr inh inactive and DRD3 agonist inactive.
`CCOc1cc(/C=C2\CN(C)C/C(=C\c3ccc(O)c(OCC)c3)C2=O)ccc1O` gave IL-1B inflam inh -105, a7 integrin act inactive, D3 antag -52, ATXN2 expr inh 3.2µM and DRD3 agonist inactive.
`Cc1ccc(CNC(=O)C2CCCN(S(=O)(=O)c3c(C)[nH]c(=O)[nH]c3=O)C2)cc1` (stereo not given) gave IL-1B inflam inh inactive, ATXN viability inactive, a7 integrin act inactive, D3 antag inactive, ATXN2 expr inh inactive and DRD3 agonist inactive.
For CCOC(=O)n1c(=O)n(C)c2ccc(Cl)cc21 the results were IL-1B inflam inh inactive, ATXN viability inactive, a7 integrin act inactive, D3 antag inactive, ATXN2 expr inh inactive and DRD3 agonist inactive.
For Oc1c(C(c2ccc(Cl)cc2)N2CCCC2)cc(Cl)c2cccnc12 (stereo not given) the results were IL-1B inflam inh inactive, ATXN viability inactive, a7 integrin act inactive, D3 antag -106 and DRD3 agonist inactive.
`CN1CCN(Cc2cccc(Oc3ccc(Cl)cc3)c2)CC1` gave IL-1B inflam inh inconclusive, ATXN viability inactive, a7 integrin act inactive, D3 antag -52, ATXN2 expr inh inactive and DRD3 agonist inactive.
Brc1ccccc1CN1CCN(Cc2c[nH]c3ccccc23)CC1 was read as IL-1B inflam inh -103, ATXN viability inconclusive, a7 integrin act inactive, D3 antag -80, ATXN2 expr inh inconclusive and DRD3 agonist inactive.
`CC(=O)Nc1ccc(NC(=O)CSc2nnc(-c3ccccc3)n2Cc2ccc3c(c2)OCO3)cc1` gave IL-1B inflam inh inactive, ATXN viability inactive, a7 integrin act inactive, D3 antag -102.7, ATXN2 expr inh inactive and DRD3 agonist inactive.
Screening CCN(c1ccc(NC(=O)COC(=O)c2cc3ccccc3oc2=O)cc1)C(C)C returned IL-1B inflam inh inactive, ATXN viability inactive, a7 integrin act inactive, D3 antag inactive, ATXN2 expr inh inactive[11.3 µM] and DRD3 agonist inactive.
Screening CNc1ncnc(Sc2nc(N)nc3nc[nH]c23)c1[N+](=O)[O-] returned IL-1B inflam inh -59, ATXN viability inconclusive, a7 integrin act inactive, D3 antag inactive, ATXN2 expr inh inconclusive and DRD3 agonist inactive.
